GRK2 aptamer HTS: inhibitors of human GRK2 displacing RNA aptamer; AID 488847; inhibition of aptamer binding, % at 10 µM; hit rate 0.59% among 330,000; bead flow cytometry, FAM-aptamer displacement from GRK2; P25098;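 active = inhibition of aptamer binding above 40%, roughly 3 SD of noise, on plates passing a quality check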;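 note: median bead fluorescence of bound FAM aptamer so fluorescent compounds give negative values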
Target sequence (P25098 whole entry, looked up): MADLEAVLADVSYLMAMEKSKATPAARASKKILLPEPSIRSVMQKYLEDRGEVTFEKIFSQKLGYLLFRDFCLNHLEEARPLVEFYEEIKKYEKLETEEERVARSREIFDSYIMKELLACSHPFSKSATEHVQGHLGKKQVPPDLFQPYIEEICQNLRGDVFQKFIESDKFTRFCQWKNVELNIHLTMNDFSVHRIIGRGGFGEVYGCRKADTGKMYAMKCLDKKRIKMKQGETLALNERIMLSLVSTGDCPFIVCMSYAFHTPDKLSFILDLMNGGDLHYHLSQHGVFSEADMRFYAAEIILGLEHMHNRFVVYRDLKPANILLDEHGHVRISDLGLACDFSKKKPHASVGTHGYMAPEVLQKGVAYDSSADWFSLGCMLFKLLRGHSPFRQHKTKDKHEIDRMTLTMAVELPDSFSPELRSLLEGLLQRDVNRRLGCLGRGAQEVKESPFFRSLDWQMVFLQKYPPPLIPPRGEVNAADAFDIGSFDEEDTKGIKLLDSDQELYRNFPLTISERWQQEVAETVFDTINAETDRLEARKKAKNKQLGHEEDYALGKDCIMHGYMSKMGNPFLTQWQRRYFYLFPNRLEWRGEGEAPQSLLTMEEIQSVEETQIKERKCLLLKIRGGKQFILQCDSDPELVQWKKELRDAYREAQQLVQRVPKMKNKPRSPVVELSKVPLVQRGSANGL
MEKK3 PB1 HTS: raises or lowers MEK5 binding to the human MEKK3 PB1 domain. Q99759. bead-based flow cytometry, Alexa488-MEK5 binding to MEKK3; actives lie on both sides; 0 = blocked by unlabeled MEK5, 100 = vehicle. binding response (% of control), % at 10 µM. hit rate 1.4% among 290,000. AID 1529;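 active = binding response more than 3 SD above or below the average of its plate-row segment, actives on both sides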;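 note: Alexa488 bead fluorescence after subtracting the streptavidin-only scavenger bead signal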
MEKK2wt PB1 HTS: raises or lowers MEK5 binding to wildtype human MEKK2 PB1 domain; binding response (% of control), % at 10 µM; bead flow cytometry, Alexa488-MEK5 binding to MEKK2 WT; actives lie on both sides; hit rate 1.1% among 290,000; AID 1531; in the data active = binding response below about 67% or above about 130%
MEKK2 mut-MEK5: signal of MEK5 binding to mutant human MEKK2 PB1 domain; bead flow cytometry, Alexa488-MEK5 binding to MEKK2 mutant; percent response, % at 10 µM; hit rate 0.35% among 290,000; AID 1530; in the data active = percent response above about 24%, passing the limit was not always enough
MEKK2wt confirm: raises or lowers MEK5 binding to wildtype human MEKK2, retest | binding response (% of control), % at 10 µM | hit rate 2.4% among 5,900 | shares compounds with MEKK3 PB1 HTS | bead flow cytometry, Alexa488-MEK5 binding to MEKK2 WT; actives lie on both sides; in the data active = binding response below about 16% or above about 210%; inactive = in between
MEKK2mut-MEK5: signal of MEK5 binding to mutant human MEKK2, retest; shares compounds with MEKK3 PB1 HTS; bead flow cytometry, Alexa488-MEK5 binding to MEKK2 mutant; percent response, % at 10 µM; hit rate 2% among 5,900; AID 1893; in the data active = percent response mostly above about 71%, no sharp cut-off; inactive = mostly below about 38%;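 note: higher means compound restores mutant binding toward wildtype level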
MEKK3-MEK5 inh: MEKK3-MEK5 PB1 inhibition, single concentration confirmation; AID 1894; bead flow cytometry, Alexa488-MEK5 binding to MEKK3; stronger effect = lower value; hit rate 1.8% among 5,900; binding response (% of control), % at 10 µM; shares compounds with MEKK3 PB1 HTS;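 active = binding response below 72% of control, or above a set upper limit, though filed actives all read lower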
A number is an active result; . = inactive; / = no result given; [ ] = dose if it differs, or a comment. The list is not random: actives were taken first. Their share in the collection is about 2.5%.

SMILES	GRK2 aptamer HTS	MEKK3 PB1 HTS	MEKK2wt PB1 HTS	MEKK2 mut-MEK5	MEKK2wt confirm	MEKK2mut-MEK5	MEKK3-MEK5 inh
CC1(NC(=S)Nc2ccccc2)CCS(=O)(=O)C1 (stereo not drawn)	.	.	.	.	/	/	/
O=C(O)C1=C[C@H](c2csc3ccccc23)C[C@H](OCc2ccc(CO)cc2)O1	/	66[inhibitor]	.	.	.	.	.
CCN(CC(=O)Nc1c(F)cccc1F)C(=O)CC1CCCCC1	.	/	/	/	/	/	/
O=C(CCCc1ccccc1)Nc1nccs1	.	/	/	/	/	/	/
O=C(CN(c1ccc(F)cc1)S(=O)(=O)c1ccccc1)NC1CCCCCC1	.	.	.	.	/	/	/
O=C(O)CCn1c(CO)nc2ccccc21	.	129	.	.	.	.	.
COc1ccc2[nH]c(C)c(-c3csc(N)n3)c2c1	.	.	.	27	.	.	.
O=C(Nn1c(O)c(C=C2N=c3ccccc3=N2)sc1=S)c1cccc(Cl)c1	.	.	49[inhibitor]	.	.	.	.
O=C(CN1C(=O)CCSc2ccc(S(=O)(=O)N3CCCC3)cc21)Nc1ccccc1Cl	.	.	.	.	/	/	/
Cc1ccc(C(=O)NCC(=O)OCC(=O)c2c(N)n(C)c(=O)n(C)c2=O)cc1C	.	/	/	/	/	/	/
CN(C(=O)CS(=O)(=O)c1cccc(Cl)c1)c1ccccc1	.	.	.	.	/	/	/
CCN1CCN(Cc2ccc(NC(=O)c3cc(NC(=O)c4cnnc5ccccc45)cc(OC)c3)cc2C(F)(F)F)CC1	.	.	142.0	.	.	.	.
CNS(=O)(=O)c1ccc(NC(=O)c2cc(-c3ccncc3)nc3ccc(Cl)cc23)cc1	.	.	.	.	/	/	/
COc1ccc(NC(=S)NNS(=O)(=O)c2ccc3ccccc3c2)c(OC)c1	.	.	.	.	/	/	/
O=c1oc2ccccc2c(Nc2cccc3cccnc23)c1[N+](=O)[O-]	.	.	.	.	/	/	/
CC(CCc1ccccc1)NC(=O)CN1C(=O)NC2(CCCCC2)C1=O (stereo not drawn)	.	.	.	.	/	/	/
Cc1nnc(SCc2ccccc2CSc2nnc(C)s2)s1	.	130	.	.	.	.	.
N#Cc1ccccc1NC(=O)CSc1ccc([N+](=O)[O-])cn1	.	.	.	.	/	/	/
COc1ccc(CCNc2ccc(S(=O)(=O)N3CCCC3)cc2[N+](=O)[O-])cc1	.	142	.	.	.	.	.
CC(=O)Nc1ccc(NC(=O)CSc2nnnn2-c2ccc(F)cc2)cc1	.	.	.	.	/	/	/
CC(Sc1nc2ccccc2s1)C(=O)Nc1ccc2c(c1)OCO2 (stereo not drawn)	.	.	.	.	/	/	/
Cc1c(C(=O)Nc2ccccn2)sc2nc3n(c(=O)c12)CCC3	.	.	.	.	/	/	/
CCCCCCCCC1=NCCc2c1[nH]c1ccccc21	.	.	159	54	.	.	.
O=C(O)/C=C/c1ccc(S(=O)(=O)Nc2ccc(OCc3ccccc3)cc2)cc1	.	73[inhibitor]	.	.	.	.	.
Cc1cc(C)c(S(=O)(=O)Nc2ccccc2C(=O)N2CCOCC2)c(C)c1	.	.	.	.	/	/	/
SMILES	GRK2 aptamer HTS	MEKK3 PB1 HTS	MEKK2wt PB1 HTS	MEKK2 mut-MEK5	MEKK2wt confirm	MEKK2mut-MEK5	MEKK3-MEK5 inh
Cc1cc2oc(=O)cc(CN3CCCc4ccccc43)c2cc1C	.	.	/	228	.	.	.
CN(C)S(=O)(=O)c1ccc(C(=O)NC(=O)CSc2ccccc2)cc1	.	131	.	.	.	.	.
COc1cc(NC(=O)CN(C)Cc2cccc(F)c2)c(C)cc1[N+](=O)[O-]	.	128	.	.	.	.	.
CC1(C)Cc2c(c(N3CCOCC3)nc3sc(-c4ccc(C(=O)O)o4)c(N)c23)CO1	.	.	-5.0	62.0	.	.	.
Cc1oc(-c2cccc(Cl)c2)nc1CN1CCC(C(=O)N2CCN(c3ccccc3F)CC2)CC1	.	.	140	.	.	.	.
Cc1ccc(C(=O)Nn2c(O)c(C=C3N=c4ccccc4=N3)sc2=S)cc1	.	.	39[inhibitor]	.	.	.	.
CCO[C@@H]1OC(C(=O)NCc2ccccc2)=C[C@H](c2coc3ccccc3c2=O)[C@H]1CCCO	.	.	.	.	/	/	/
CSc1ccccc1OCc1cc(C(=O)N(C)Cc2cnccn2)no1	.	.	.	.	/	/	/
CN(C)c1ccc(/C=C/C(=O)c2cccc(Br)c2)cc1	.	.	63[inhibitor]	.	.	.	.
CC1CCCN(c2nc3c(c(=O)n(C)c(=O)n3C)n2CCSc2nc3ccccc3o2)C1 (stereo not drawn)	.	.	.	.	/	/	/
CCOC(=O)c1sc2nc(C)nc(SC(C)C(=O)N(C)c3ccccc3)c2c1C (stereo not drawn)	.	/	/	/	/	/	/
O=c1oc2ccccc2c(Nc2ccc3ncccc3c2)c1[N+](=O)[O-]	.	147	.	.	.	.	.
CC(=O)N1CCC(c2c[nH]c3ccccc23)CC1	.	.	.	.	/	/	/
O=C(NCCN1C(=O)S/C(=C\c2cccs2)C1=O)[C@H](Cc1ccccc1)N1C(=O)c2ccccc2C1=O	.	.	.	.	/	/	/
CC(=O)N1CCN(Cc2nc3cc([N+](=O)[O-])ccc3n2C)CC1	.	.	.	.	/	/	/
COc1ccc(/C=N/NC(=O)CCn2nc(C)cc2C)cc1	.	133	.	.	.	.	.
CSc1nc2ccccc2n1Cc1cccc([N+](=O)[O-])c1	.	152.0	.	.	.	.	.
CCCCOc1ccc(N2C(=O)CC(NCCc3ccc(S(N)(=O)=O)cc3)C2=O)cc1 (stereo not drawn)	.	122	.	.	.	.	.
CC(OC(=O)C(C)N1C(=O)C2C3C=CC(C4CC34)C2C1=O)C(=O)c1ccccc1 (stereo not drawn)	.	145	.	.	.	.	.
Cc1ccc(SC[C@H](CC(C)C)N2CCN(CCc3ccccc3)CCC2=O)cc1	/	.	.	.	/	/	/
O=C(NCC1CCCO1)C1CCC(=O)N1Cc1ccc(F)cc1 (stereo not drawn)	.	-1.0[inhibitor]	-4.0[inhibitor]	.	.	.	.
CCOC(=O)C(OC(=O)c1sc(=S)n(C)c1C)C(C)=O (stereo not drawn)	.	.	.	.	/	/	/
Cn1c(=O)oc2cc(S(=O)(=O)N3CCN(c4ccccn4)CC3)ccc21	.	50[inhibitor]	.	.	.	.	.
Cc1ccc(S(=O)(=O)Nc2nnc(CC(C)(C)C)s2)cc1	.	.	.	.	/	/	/
N#CCCn1cc(CNCc2ccccc2)c(-c2cccc([N+](=O)[O-])c2)n1	.	.	160	.	.	.	.

Bioassay records as filed in PubChem BioAssay.
